Experimental data: PubChem BioAssay
For part of these data: Measured potencies and affinities stand elsewhere. Calls of active or inactive are those of the source. Unless noted, how the calls were made is not given here.

Experiments:
[1] = antimalarial activity against Dd2 strain (AID 2302;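 active means growth inhibition above 50% at the single 2 µM test dose, taken to imply half-maximal potency below 2 µM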;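 further: 0% = DMSO untreated growth and 100% = chloroquine plus artemisinin killed control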); settings: P. falciparum Dd2 in RBCs, LDH growth readout, 72 h; at 2 µM; stronger effect = higher value
[2] = HepG2 cytotoxicity, primary screen, cytotoxicity control for P. falciparum antimalarial project, cell-based, ATP luminescence (AID 2303;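 active means inhibition above 50%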;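 further: 0% = DMSO wells and 100% = digitonin-killed cells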); settings: HepG2 viability, 24-48 h, at 10 µM, stronger effect = higher value
[3] = target: L-lactate dehydrogenase (Plasmodium falciparum (isolate CDC / Honduras)) (UniProt Q27743); test: PfLDH activity inhibition – cell lysate, 3D7 strain, counter-screen for P. falciparum growth inhibition project (AID 2304);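 further: 0% = vehicle and 100% = reference inhibitor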; settings: P. falciparum 3D7 crude extract, LDH APAD/NBT absorbance; at 2 µM; stronger effect = higher value
Sequence of L-lactate dehydrogenase (Plasmodium falciparum (isolate CDC / Honduras)) (Q27743 whole entry, looked up): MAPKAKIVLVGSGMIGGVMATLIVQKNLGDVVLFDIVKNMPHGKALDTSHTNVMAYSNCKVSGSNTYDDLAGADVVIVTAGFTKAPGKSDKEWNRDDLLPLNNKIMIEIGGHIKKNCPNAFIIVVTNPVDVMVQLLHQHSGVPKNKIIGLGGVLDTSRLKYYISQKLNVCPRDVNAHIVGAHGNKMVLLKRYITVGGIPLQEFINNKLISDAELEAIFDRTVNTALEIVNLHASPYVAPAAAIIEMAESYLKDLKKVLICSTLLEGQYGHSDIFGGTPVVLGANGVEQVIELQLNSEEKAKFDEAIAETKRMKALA

[4] = inhibition of 3D7 malaria parasite growth – strain 3D7 (AID 2306);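 further: 0% = DMSO wells and 100% = chloroquine plus artemisinin control wells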; settings: P. falciparum 3D7 erythrocytic growth, LDH absorbance, 72 h; at 2 µM; stronger effect = higher value
[5] = target: Calcium-dependent protein kinase 1 (Plasmodium falciparum (isolate 3D7)) (UniProt P62344); test: PfCDPK1 kinase inhibitors, biochemical, TCAMS library (AID 1159585; cut-off not given, nearly all actives have IC50 up to about 0.98 µM;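 further: inhibitors leave more ATP so luminescence rises with inhibition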); settings: recombinant PfCDPK1, Kinase-Glo ATP depletion luminescence
Sequence of Calcium-dependent protein kinase 1 (Plasmodium falciparum (isolate 3D7)) (P62344 whole entry, looked up): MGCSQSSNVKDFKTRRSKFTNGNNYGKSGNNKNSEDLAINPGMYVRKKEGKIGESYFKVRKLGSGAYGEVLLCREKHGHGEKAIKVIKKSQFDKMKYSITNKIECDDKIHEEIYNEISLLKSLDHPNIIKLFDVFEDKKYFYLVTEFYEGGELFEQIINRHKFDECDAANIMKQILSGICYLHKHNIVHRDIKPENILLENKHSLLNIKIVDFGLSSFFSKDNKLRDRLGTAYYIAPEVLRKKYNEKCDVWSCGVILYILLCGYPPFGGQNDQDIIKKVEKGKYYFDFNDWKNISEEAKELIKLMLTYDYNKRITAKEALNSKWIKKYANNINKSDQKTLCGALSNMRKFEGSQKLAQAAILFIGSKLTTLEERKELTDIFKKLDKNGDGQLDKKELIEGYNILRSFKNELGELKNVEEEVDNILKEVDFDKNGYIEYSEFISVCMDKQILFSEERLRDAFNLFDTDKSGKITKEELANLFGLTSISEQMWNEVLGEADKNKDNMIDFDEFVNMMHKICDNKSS

[6] = target: Plasmodium falciparum protein kinase 6 (PK6, PF3D7_1337100) (UniProt Q8IDW1); test: PfPK6 kinase inhibitors, biochemical, TCAMS library (AID 1159586); settings: recombinant PfPK6, Kinase-Glo ATP depletion luminescence
Sequence of Plasmodium falciparum protein kinase 6 (PK6, PF3D7_1337100) (Q8IDW1 1-305): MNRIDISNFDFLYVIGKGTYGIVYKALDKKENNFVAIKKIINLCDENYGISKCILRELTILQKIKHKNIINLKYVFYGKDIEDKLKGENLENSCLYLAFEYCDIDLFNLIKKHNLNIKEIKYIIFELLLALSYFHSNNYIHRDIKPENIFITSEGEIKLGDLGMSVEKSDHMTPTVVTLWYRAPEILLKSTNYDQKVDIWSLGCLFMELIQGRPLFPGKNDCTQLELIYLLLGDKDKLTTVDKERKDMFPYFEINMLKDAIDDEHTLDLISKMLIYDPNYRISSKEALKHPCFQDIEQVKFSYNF

[7] = target: Protein kinase 7 (PK7), Plasmodium falciparum 3D7 (PF3D7_0213400) (UniProt Q7YTF7); test: inhibition of Plasmodium PK7 catalytic activity – biochemical, TCAMS antimalarial set, Kinase-Glo luminescence (AID 1159587); settings: recombinant PfPK7, Kinase-Glo ATP depletion luminescence
Sequence of Protein kinase 7 (PK7), Plasmodium falciparum 3D7 (PF3D7_0213400) (Q7YTF7 1-343): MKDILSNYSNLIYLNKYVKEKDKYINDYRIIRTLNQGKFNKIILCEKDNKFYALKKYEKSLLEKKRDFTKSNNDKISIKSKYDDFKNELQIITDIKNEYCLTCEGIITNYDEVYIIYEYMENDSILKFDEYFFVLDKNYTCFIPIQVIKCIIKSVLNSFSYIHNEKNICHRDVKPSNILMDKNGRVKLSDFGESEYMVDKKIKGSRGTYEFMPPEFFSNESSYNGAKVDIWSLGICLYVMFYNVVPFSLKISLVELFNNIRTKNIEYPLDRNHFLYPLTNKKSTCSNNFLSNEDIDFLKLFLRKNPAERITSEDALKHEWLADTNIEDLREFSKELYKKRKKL

[8] = target: Calcium-dependent protein kinase 4 (Plasmodium falciparum (isolate 3D7)) (UniProt Q8IBS5); test: PfCDPK4 kinase inhibitors, biochemical, TCAMS library (AID 1159588; cut-off not given, nearly all actives have IC50 up to about 0.91 µM); settings: recombinant PfCDPK4, Kinase-Glo ATP depletion luminescence
Sequence of Calcium-dependent protein kinase 4 (Plasmodium falciparum (isolate 3D7)) (Q8IBS5 whole entry, looked up): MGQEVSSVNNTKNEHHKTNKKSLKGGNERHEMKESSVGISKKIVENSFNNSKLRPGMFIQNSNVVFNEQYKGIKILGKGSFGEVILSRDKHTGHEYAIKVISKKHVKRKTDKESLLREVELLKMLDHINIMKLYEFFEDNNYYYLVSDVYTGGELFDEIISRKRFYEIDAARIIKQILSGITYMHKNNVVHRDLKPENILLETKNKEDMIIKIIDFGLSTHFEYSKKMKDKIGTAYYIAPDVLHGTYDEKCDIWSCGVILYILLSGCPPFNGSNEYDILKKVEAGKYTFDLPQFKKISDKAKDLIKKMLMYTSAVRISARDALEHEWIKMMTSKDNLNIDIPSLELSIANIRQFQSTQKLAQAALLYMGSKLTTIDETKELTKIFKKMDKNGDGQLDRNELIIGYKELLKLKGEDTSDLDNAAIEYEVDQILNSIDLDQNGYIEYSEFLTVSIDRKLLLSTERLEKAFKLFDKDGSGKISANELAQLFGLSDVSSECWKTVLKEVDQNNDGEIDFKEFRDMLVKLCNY

Row | Compound | growth inhibition [1] | inhibition [2] | inhibition [3] | growth inhibition [4] | outcome [5] | outcome [6] | outcome [7] | outcome [8]
1 | CCCNCc1c(O)ccc2c(CNCCC)c(O)ccc12 | 9% (inactive) | 24% (inactive) | -1% (inactive) | 101% (active) | inactive | inactive | inactive | inactive
2 | CNc1nc(NN=Cc2ccccc2Cl)nc(Nc2cccc(C(F)(F)F)c2)n1 | -9% (inactive) | 12% (inactive) | 0% (inactive) | 84% (active) | inactive | inactive | inactive | inactive
3 | COc1ccc(C=NNc2nc(-c3ccccc3)cc(=O)[nH]2)cc1OC | 93% (active) | 22% (inactive) | 4% (inactive) | 92% (active) | inactive | inactive | inactive | inactive
4 | CCN(CCCN1CCCCC1)c1cc(C)nc(Nc2ccc(C)cc2)n1 | 10% (inactive) | 17% (inactive) | -1% (inactive) | 101% (active) | inactive | inactive | inactive | inactive
5 | Cn1c2c(c3ccccc31)CN(CCC1(c3ccc(Cl)c(Cl)c3)CN(C(=O)Cc3ccccc3)CCO1)CC2 (configuration not stated) | 91% (active) | 22% (inactive) | 0% (inactive) | 95% (active) | inactive | inactive | inactive | inactive
6 | CN(C)Cc1ccc(-c2cccc(Nc3nccc(NCC(O)c4ccccc4)n3)c2)cc1 (configuration not stated) | 100% (active) | 74% (active) | -1% (inactive) | 102% (active) | inactive | inactive | inactive | inactive
7 | Cc1cc(C2CCN(CCCCNC(=O)c3ccc(-c4ccc(C#N)cc4)cc3)CC2)c(C)cc1O | 96% (active) | 27% (inactive) | 3% (inactive) | 96% (active) | inactive | inactive | inactive | inactive
8 | Cc1sc(N2CCN(C)CC2)nc1C(=O)Nc1ccc(F)cc1C(F)(F)F | 63% (active) | 7% (inactive) | 4% (inactive) | 92% (active) | inactive | inactive | inactive | inactive
9 | O=c1cc(NCCCNCc2cc(C(F)(F)F)ccc2Cl)[nH]c2ccccc12 | 20% (inactive) | 25% (inactive) | -2% (inactive) | 90% (active) | inactive | inactive | inactive | inactive
10 | CNCc1ccc(-c2cccc(CNCc3ccc(-c4ccccc4)cc3)c2)c(C(=O)OC)c1 | 19% (inactive) | 25% (inactive) | 3% (inactive) | 92% (active) | inactive | inactive | inactive | inactive
11 | O=C(Cc1ccc(-c2ccccc2)cc1)N[C@H]1CCN(Cc2ccc(OCCCN3CCCCC3)cc2)C1 | 27% (inactive) | 36% (inactive) | 0% (inactive) | 99% (active) | inactive | inactive | inactive | inactive
12 | Cc1ccc(OC2CCN(c3ccc(C(=O)NC4CC4)cn3)CC2)cc1 | 75% (active) | 11% (inactive) | 4% (inactive) | 87% (active) | inactive | inactive | inactive | inactive
13 | O=C(Nc1ccc(OC2CCN(Cc3ccccc3)CC2)c(Cl)c1)c1ccc(F)cc1 | 92% (active) | 30% (inactive) | 9% (inactive) | 94% (active) | inactive | inactive | inactive | inactive
14 | CCOCCCn1c(=N)c(C(=O)NCc2ccc(OC)cc2)cc2c(=O)n3cccc(C)c3nc21 | 46% (inactive) | 24% (inactive) | 2% (inactive) | 99% (active) | inactive | inactive | inactive | inactive
15 | Cc1cc(N)nc2ccc(-c3cccc(CN)c3)cc12 | 59% (active) | 2% (inactive) | -8% (inactive) | 101% (active) | inactive | inactive | inactive | inactive
16 | O=c1cc(NCCCNCc2scc3c(Cl)cc(C(F)(F)F)nc23)[nH]c2ccccc12 | 21% (inactive) | 9% (inactive) | -1% (inactive) | 99% (active) | inactive | inactive | inactive | inactive
17 | COc1cc(C2C(Oc3ccccc3)C(=O)N2Cc2ccc(F)cc2)cc(OC)c1OC (configuration not stated) | 97% (active) | -2% (inactive) | 4% (inactive) | 100% (active) | inactive | inactive | inactive | inactive
18 | O=C(/C=C/c1ccc(Cl)c(Cl)c1)NCCCCCN1CCCN(C(=O)Nc2ccc(F)c(F)c2)CC1 | -1% (inactive) | 26% (inactive) | -2% (inactive) | 102% (active) | inactive | inactive | inactive | inactive
19 | CC(C)(C)NC(=O)C(c1ccc(F)cc1)N(C(=O)c1ccc(CN2CCOCC2)o1)c1ccc(C2CCCCC2)cc1 (configuration not stated) | 68% (active) | 0% (inactive) | -12% (inactive) | 87% (active) | inactive | inactive | inactive | inactive
20 | O=C(Nc1ccc(-c2ccccc2)cc1)Nc1cccc(OCCN2CCCC2)c1 | 14% (inactive) | 11% (inactive) | -2% (inactive) | 94% (active) | inactive | inactive | inactive | inactive

Row | Compound | growth inhibition [1] | inhibition [2] | inhibition [3] | growth inhibition [4] | outcome [5] | outcome [6] | outcome [7] | outcome [8]
21 | CC(=O)N(C)c1cccc(CNc2cc(C)nc(Nc3ccc(C)cc3)n2)c1 | 21% (inactive) | 8% (inactive) | -9% (inactive) | 97% (active) | inactive | inactive | inactive | inactive
22 | COC(=O)CCCCCOc1cc(Cc2cnc(N)nc2N)cc(OC)c1OC | -3% (inactive) | -15% (inactive) | 2% (inactive) | 90% (active) | inactive | inactive | inactive | inactive
23 | CN1CC[C@@H](Oc2cc(NC(=O)Nc3ccccc3Br)ccc2Cl)C1 | 6% (inactive) | 26% (inactive) | 0% (inactive) | 100% (active) | inactive | inactive | inactive | inactive
24 | COc1ccc2c(ccc3c2ncc2c(=O)n(-c4ccccc4)[nH]c23)c1 | 92% (active) | -2% (inactive) | 4% (inactive) | 95% (active) | inactive | inactive | inactive | inactive
25 | COc1ccc(Cc2nc3c(n2C(C)=O)SC(c2ccc(Cl)c(Cl)c2)=NN3C(C)=O)cc1 | 22% (inactive) | -2% (inactive) | -6% (inactive) | 94% (active) | inactive | inactive | inactive | inactive
26 | CSc1ccc(CN2CCC(NC(=O)c3ccc(-c4cccc(C(F)(F)F)c4)s3)CC2)cc1 | 9% (inactive) | 68% (active) | -2% (inactive) | 90% (active) | inactive | inactive | inactive | inactive
27 | CN(C)C1CCN(CC#Cc2cc3ncnc(Nc4ccc(OCc5cccc(F)c5)c(Cl)c4)c3s2)CC1 | 5% (inactive) | 34% (inactive) | -5% (inactive) | 85% (active) | inactive | inactive | inactive | inactive
28 | CCN(CC)C(=O)c1cnc(-c2ccccc2)nc1Oc1cccc(Cl)c1 | 40% (inactive) | -7% (inactive) | -3% (inactive) | 92% (active) | inactive | inactive | inactive | inactive
29 | Nc1nc(N)c2c(ccc3nn(C4CCCC4)cc32)n1 | 3% (inactive) | 44% (inactive) | -1% (inactive) | 97% (active) | inactive | inactive | inactive | inactive
30 | Cc1ccc2c(NN=Cc3cccc([N+](=O)[O-])c3)cc(C)nc2c1 | 97% (active) | 33% (inactive) | 5% (inactive) | 102% (active) | inactive | inactive | inactive | inactive
31 | COc1ccc2c(c1)CC(CNC[C@H](O)c1cccc(Cl)c1)CC2 (some centres not stated) | 73% (active) | 1% (inactive) | 7% (inactive) | 94% (active) | inactive | inactive | inactive | inactive
32 | COc1ccc2nccc(NC(=O)C3CCC(NCc4ccc5c(c4)NC(=O)CS5)CC3)c2c1 (configuration not stated) | 19% (inactive) | 0% (inactive) | -4% (inactive) | 94% (active) | inactive | inactive | inactive | inactive
33 | Cc1cc(N[C@@H](Cc2ccccc2)C(=O)Nc2ccccc2)nc(NCCc2ccccc2)n1 | 87% (active) | 8% (inactive) | 3% (inactive) | 101% (active) | inactive | inactive | inactive | inactive
34 | Cc1nnc(Sc2ncnc3scc(-c4ccc(F)cc4)c23)s1 | 50% (active) | 13% (inactive) | 4% (inactive) | 99% (active) | inactive | inactive | inactive | inactive
35 | COc1cccc(OC2CCN(C(=O)c3ccc(-c4ccc(N5CCCC5=O)cc4C)cc3)CC2)c1 | 80% (active) | 42% (inactive) | -3% (inactive) | 85% (active) | inactive | inactive | inactive | inactive
36 | CCNc1cc(C(=O)N[C@@H](Cc2ccccc2)[C@H](O)CNCC(C)C)cc(N2CCCC2=O)c1 | 97% (active) | 16% (inactive) | 3% (inactive) | 98% (active) | inactive | inactive | inactive | inactive
37 | COc1ccc2ncc(C#N)c(CCN3[C@@H]4CC[C@H]3CC(NCc3ccc5c(n3)NC(=O)CS5)C4)c2c1 (some centres not stated) | 27% (inactive) | 6% (inactive) | -1% (inactive) | 95% (active) | inactive | inactive | inactive | inactive
38 | Cc1nc(-c2nc(NCc3ccncc3)ncc2-c2ccsc2)sc1C | 83% (active) | 8% (inactive) | 2% (inactive) | 91% (active) | inactive | inactive | inactive | inactive
39 | Cc1[nH]nc2cc(Nc3ccnc(Nc4cccc(CN5CCOCC5)c4)n3)ccc12 | -10% (inactive) | 33% (inactive) | -8% (inactive) | 83% (active) | inactive | inactive | inactive | inactive
